Inconclusive results are not listed. Active and inactive are the calls of the source. Unless noted, calls come from the whole dose curve; as a rule, active = well fitted curve in the direction sought with a large enough effect; inconclusive = small, poorly fitted or top-dose-only effect, or another doubt; inactive = no such curve, though single readings can be large; an effect the other way counts as inactive or inconclusive.
Tests used:
[1] = AP1 Signaling Pathway (AID 357; active = well fitted curve in either direction with a large enough effect, not every such curve was filed as active; note: % is set by controls: 0 for no effect and ±100 for the full control effect); conditions: ME-180 AP-1-bla reporter, EGF-induced, beta-lactamase ratio, 5 h; at 17.2 µM (top of the series) unless noted
How it was run: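 AP-1-bla ME-180 cells with beta-lactamase reporter under AP-1 response element, stimulated with EC50 EGF; compounds titrated, 5 hours at 37 degrees Celsius. CCF4 read at 460/530 nm ratio; positive and negative modulators judged by AC50.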

[2] = NFAT Signaling Pathway (AID 444; active = well fitted curve in either direction with a large enough effect, not every such curve was filed as active;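 note: carbachol stimulus at about its EC50 of 1 µM final; % is set by controls: 0 for no effect and ±100 for the full control effect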); conditions: Jurkat NFAT-bla M1, carbachol, beta-lactamase ratio, 5 h; at 17.2 µM (top of the series) unless noted
How it was run: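 Jurkat cells with NFAT-driven β-lactamase reporter and co-expressed M1 receptor, stimulated with carbachol (final 1 uM, ~EC50), compound titration, 5 h at 37 °C. CCF4 loaded 1 h at RT; 460/530 nm ratio gave %activity and AC50.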

[3] = Stat Signaling Pathway (AID 446; active = well fitted curve in either direction with a large enough effect, not every such curve was filed as active;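 note: ME-180 cervical cancer cells given 40 pM IL-6 alongside compound; SIE-controlled beta-lactamase reporter measured as 460/530 nm FRET emission ratio; % is set by controls: 0 for no effect and ±100 for the full control effect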); conditions: ME-180 SIE beta-lactamase reporter, IL-6 stimulated, 5 h; at 17.2 µM (top of the series) unless noted
How it was run: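 Screening format detects activators and inhibitors alike: ME-180 SIE-bla cells stimulated at 40 pM IL-6 for 5 hrs with compound, then dual-emission beta-lactamase read at 405 nm excitation.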

[4] = target: Glucocorticoid receptor (Homo sapiens) (UniProt P04150); assay: GR-GFP Redistribution (AID 450;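 active = compounds whose dose series gives a full or clear partial fitted curve of increased nuclear translocation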; note: potency is the fitted concentration of half-maximal effect)
Sequence of Glucocorticoid receptor (Homo sapiens) (P04150 whole entry, looked up, the tested form may be a part): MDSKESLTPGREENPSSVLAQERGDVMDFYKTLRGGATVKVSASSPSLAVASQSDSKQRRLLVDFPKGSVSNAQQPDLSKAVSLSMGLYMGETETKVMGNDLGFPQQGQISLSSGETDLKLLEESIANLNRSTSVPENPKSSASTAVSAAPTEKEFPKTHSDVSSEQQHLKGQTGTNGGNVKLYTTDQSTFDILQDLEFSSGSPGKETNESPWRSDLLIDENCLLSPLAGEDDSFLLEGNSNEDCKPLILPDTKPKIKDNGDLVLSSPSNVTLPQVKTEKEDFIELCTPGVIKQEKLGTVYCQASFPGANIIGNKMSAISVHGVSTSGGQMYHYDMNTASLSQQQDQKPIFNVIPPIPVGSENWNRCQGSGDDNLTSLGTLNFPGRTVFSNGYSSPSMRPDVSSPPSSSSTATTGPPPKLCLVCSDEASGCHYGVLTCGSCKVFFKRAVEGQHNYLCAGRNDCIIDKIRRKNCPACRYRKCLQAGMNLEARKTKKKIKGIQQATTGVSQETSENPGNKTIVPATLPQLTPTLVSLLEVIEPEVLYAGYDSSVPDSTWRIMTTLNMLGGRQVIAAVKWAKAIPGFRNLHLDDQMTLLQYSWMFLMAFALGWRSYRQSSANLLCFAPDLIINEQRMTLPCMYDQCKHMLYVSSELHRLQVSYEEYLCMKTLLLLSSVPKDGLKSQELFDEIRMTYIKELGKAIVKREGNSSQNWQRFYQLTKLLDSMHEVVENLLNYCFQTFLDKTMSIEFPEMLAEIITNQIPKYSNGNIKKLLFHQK

[5] = target: Glucocorticoid receptor (Homo sapiens) (UniProt P04150); assay: GR-EFC Redistribution (AID 451; calls by dose curve; note: potency is the fitted concentration of half-maximal effect); conditions: CHO-K1 GR-EFC translocation, beta-gal luminescence, 2 h
How it was run: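 CHO-K1 cells expressing nuclear EA and GR-ED fragments of b-gal; compounds titrated up to 46 uM final, 2 h at 37 C. GR nuclear translocation read as complemented b-gal luminescence after 1 h RT detection.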

[6] = target: 3',5'-cyclic-AMP phosphodiesterase 4B (Homo sapiens) (UniProt Q07343); assay: qHTS Assay for Inhibitors of PDE-IV (AID 607; active = well fitted activation curve with a large enough effect in the main read-out, with a control signal flat, not every such curve was filed as active; note: % of control where 0% means no effect)
Sequence of 3',5'-cyclic-AMP phosphodiesterase 4B (Homo sapiens) (Q07343 whole entry, looked up): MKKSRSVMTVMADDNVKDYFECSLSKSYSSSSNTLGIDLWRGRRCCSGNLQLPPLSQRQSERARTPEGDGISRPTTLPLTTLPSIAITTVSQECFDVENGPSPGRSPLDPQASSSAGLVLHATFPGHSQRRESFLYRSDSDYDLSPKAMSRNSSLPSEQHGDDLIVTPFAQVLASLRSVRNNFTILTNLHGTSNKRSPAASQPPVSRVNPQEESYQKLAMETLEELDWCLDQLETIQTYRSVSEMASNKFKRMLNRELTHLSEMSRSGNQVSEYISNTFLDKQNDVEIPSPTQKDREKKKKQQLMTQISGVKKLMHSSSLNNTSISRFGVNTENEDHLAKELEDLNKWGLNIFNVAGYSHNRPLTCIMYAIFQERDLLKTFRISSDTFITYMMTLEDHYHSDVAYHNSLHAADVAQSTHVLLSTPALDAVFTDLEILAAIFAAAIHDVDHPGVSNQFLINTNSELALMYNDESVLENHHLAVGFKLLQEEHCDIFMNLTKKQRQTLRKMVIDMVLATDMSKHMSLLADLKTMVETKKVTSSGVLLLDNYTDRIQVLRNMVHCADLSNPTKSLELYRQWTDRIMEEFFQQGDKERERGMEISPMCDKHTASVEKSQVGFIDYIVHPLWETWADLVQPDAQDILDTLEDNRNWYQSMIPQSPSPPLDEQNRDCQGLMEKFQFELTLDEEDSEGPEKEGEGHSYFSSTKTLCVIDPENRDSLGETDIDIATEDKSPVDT
How it was run: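 The readout is membrane depolarisation from a cAMP-sensing CNG channel, detected with a potential dye at ex 535/em 590. Cells were HEK293-derived (endogenous PDE-IV) at 1000 cells/well, titrated up to 22.9 uM final.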

[7] = target: Guanine nucleotide-binding protein G(i) subunit alpha-1 (Homo sapiens) (UniProt P63096); assay: qHTS Assay for Inhibitors of RGS12 GoLoco Motif Activity (Green Fluorophore) (AID 879);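 note: 0% = labeled peptide with Gαi1 and full inhibition = labeled peptide alone without protein; negative values mean loss of peptide binding seen as reduced polarization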
Sequence of Guanine nucleotide-binding protein G(i) subunit alpha-1 (Homo sapiens) (P63096 whole entry, looked up): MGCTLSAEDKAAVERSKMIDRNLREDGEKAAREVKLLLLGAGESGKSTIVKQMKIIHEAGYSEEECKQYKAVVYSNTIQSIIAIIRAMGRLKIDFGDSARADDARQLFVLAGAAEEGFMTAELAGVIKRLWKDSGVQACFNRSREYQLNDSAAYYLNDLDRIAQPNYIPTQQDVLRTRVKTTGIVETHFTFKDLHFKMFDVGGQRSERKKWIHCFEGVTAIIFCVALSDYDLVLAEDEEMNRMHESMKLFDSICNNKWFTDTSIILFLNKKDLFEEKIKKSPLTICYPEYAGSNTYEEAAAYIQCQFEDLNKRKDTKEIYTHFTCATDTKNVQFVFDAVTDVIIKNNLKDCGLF
How it was run: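 Fluorescence polarization assay: 50 nM Gαi1 with 10 nM FITC-labeled RGS12 GoLoco peptide in 10 mM Tris pH 7.5, 150 mM NaCl, 0.1 mM GDP, 0.05% NP40, 10 min at room temperature with compound.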

[8] = qHTS Assay for Identification of Small Molecule Agonists for Thrombopoietin (TPO) Signaling Pathway (AID 917); note: % is set by controls: 0 for no effect and ±100 for the full control effect
How it was run: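 Murine Ba/F3 cells expressing human TPO receptor and GPIIb-promoter luciferase, IL-3-starved overnight, given compound plus TPO at 26 pM (EC50). After 24 h at 37 C, 5% CO2, luminescence read.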

[9] = target: Pyruvate kinase (Leishmania mexicana) (UniProt Q27686); assay: qHTS Validation Assay for Inhibitors of Leishmania Mexicana Pyruvate Kinase (AID 945);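 note: 0% = DMSO only neutral control wells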
Sequence of Pyruvate kinase (Leishmania mexicana) (Q27686 2-499 E452W): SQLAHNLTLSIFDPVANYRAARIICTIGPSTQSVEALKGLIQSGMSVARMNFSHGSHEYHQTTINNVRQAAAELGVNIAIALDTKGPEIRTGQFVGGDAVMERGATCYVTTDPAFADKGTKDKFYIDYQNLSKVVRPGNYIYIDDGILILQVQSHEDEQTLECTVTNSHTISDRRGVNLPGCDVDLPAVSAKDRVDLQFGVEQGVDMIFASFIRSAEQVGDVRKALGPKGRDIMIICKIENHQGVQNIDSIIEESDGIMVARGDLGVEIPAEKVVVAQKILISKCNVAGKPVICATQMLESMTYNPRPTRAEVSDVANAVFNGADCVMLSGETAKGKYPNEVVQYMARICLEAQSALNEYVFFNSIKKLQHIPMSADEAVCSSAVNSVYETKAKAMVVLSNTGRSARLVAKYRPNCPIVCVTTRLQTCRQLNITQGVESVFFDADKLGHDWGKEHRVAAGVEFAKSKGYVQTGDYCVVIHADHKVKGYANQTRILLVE
How it was run: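 Read-out: luminescence from PKLight stop/detection reagent, data normalized to DMSO. Reaction: 0.2 nM E451W LmPYK, 0.5 mM PEP, 0.1 mM ADP, pH 7.2, 1 h room temperature.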

[10] = target: Pyruvate kinase PKM (Homo sapiens) (UniProt P14618); assay: qHTS Assay for Activators of Human Muscle Pyruvate Kinase (AID 954; active = well fitted curve in the direction sought with a large enough effect, not every such curve was filed as active;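 note: 0% = uninhibited enzyme and -100% = no enzyme or full thiadiazolimine inhibition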)
Sequence of Pyruvate kinase PKM (Homo sapiens) (P14618 whole entry, looked up): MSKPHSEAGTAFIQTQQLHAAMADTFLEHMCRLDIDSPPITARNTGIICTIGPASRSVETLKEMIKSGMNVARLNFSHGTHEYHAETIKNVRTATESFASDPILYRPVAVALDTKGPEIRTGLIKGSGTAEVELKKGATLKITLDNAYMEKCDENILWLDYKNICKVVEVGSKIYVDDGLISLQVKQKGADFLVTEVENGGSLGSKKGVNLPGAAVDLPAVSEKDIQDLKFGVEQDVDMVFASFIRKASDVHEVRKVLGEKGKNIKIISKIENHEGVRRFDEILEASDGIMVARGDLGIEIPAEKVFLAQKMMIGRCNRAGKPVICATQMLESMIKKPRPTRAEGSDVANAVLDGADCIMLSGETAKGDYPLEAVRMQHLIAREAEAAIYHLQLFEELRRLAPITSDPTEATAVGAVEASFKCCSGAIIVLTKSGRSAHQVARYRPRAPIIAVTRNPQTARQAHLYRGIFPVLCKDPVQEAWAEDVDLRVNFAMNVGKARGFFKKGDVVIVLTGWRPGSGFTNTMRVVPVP
How it was run: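 Reaction: 0.1 nM purified PKM2 with 0.5 mM phosphoenolpyruvate and 0.1 mM ADP, room temperature, 1 h. Readout: luciferase-based ATP luminescence after stop reagent. Activators judged against a 0.3 nM enzyme column.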

[11] = target: Alpha-galactosidase A (Homo sapiens) (UniProt P06280); assay: Counterscreen for Glucocerebrosidase Inhibitors: qHTS Assay for Human alpha-Galactosidase at pH 4.5 (AID 992); note: 0% is about no effect
Sequence of Alpha-galactosidase A (Homo sapiens) (P06280 whole entry, looked up): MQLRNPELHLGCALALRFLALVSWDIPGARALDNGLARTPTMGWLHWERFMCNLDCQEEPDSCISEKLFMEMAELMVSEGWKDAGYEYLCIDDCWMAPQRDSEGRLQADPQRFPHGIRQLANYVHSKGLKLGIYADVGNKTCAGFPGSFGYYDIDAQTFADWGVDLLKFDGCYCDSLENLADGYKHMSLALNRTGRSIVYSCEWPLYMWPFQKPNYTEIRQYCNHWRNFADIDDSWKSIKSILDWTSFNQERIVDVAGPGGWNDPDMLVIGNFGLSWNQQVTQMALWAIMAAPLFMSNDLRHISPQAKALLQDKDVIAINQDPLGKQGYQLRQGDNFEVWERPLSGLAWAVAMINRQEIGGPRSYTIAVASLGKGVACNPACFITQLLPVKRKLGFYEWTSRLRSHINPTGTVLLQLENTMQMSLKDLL
How it was run: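 Concentration-response curves (0.7 nM to 77 uM final) were modeled with the Hill equation to give AC50. Reactions: 2 nM enzyme, 80 uM fluorogenic alpha-galactoside, pH 4.5 citric acid buffer, 20 min, room temperature.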

[12] = target: alpha-glucosidase (Oryza sativa, rice) (UniProt Q653V4); assay: Counterscreen for Glucocerebrosidase Inhibitors: qHTS Assay for Rice alpha-Glucosidase at pH 5.0 (AID 997);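 note: 0% = full activity with enzyme and -100% = basal without enzyme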
How it was run: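 Rice alpha-glucosidase (4 nM final) with 400 uM 4-methylumbelliferyl-alpha-D-glucopyranoside in citrate buffer pH 5.0, 20 min at room temperature, stopped at pH 10; fluorescence 365/440 nm, compounds 0.7 nM–77 uM, AC50 from Hill fits.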

[13] = target: Mitogen-activated protein kinase 10 (Mus musculus) (UniProt Q61831); assay: JNK3 AlphaScreen Assay (AID 530; active = well fitted curve in either direction with a large enough effect, not every such curve was filed as active)
How it was run: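 Pre-activated (IL-1β/TNFα) JNK3 in HepG2 lysates phosphorylates biotin-GST-cJun(1-79), 10 uM ATP; anti-phospho-cJun(Ser73) AlphaScreen read at room temperature, pH 7.6 Tris buffer. Compounds pre-incubated 15 min as titrations.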

[14] = qHTS Assay for Identification of Small Molecule Antagonists for NFkB Signaling Pathway (AID 895; active = well fitted inhibition curve with a large enough effect in the signal ratio, with a control signal flat, not every such curve was filed as active; the % refers to the signal ratio; note: potency is the fitted concentration of half-maximal effect)
How it was run: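 ME-180 NFkB-bla cells (beta-lactamase under NFkB response element), plated overnight, treated with compound then 10 pM TNF alpha (about EC50) for 5 hrs at 37 C. LiveBLAzer FRET read at 460/530 nm emission, 405 nm excitation.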

[15] = qHTS Assay for Identification of Small Molecule Agonists for Hypoxia Response Element Signaling Pathway (AID 914; active = well fitted activation curve with a large enough effect in the signal ratio, with a control signal flat, not every such curve was filed as active; the % refers to the signal ratio; note: potency is the fitted concentration of half-maximal effect; for activation: % of control where 0% means no effect); conditions: ME-180 (cervical carcinoma) HRE-bla reporter, beta-lactamase ratio, CoCl2, 17 h; activation: active compounds read high
How it was run: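 qHTS titration; ME-180 HRE-bla cells; EC50 CoCl2 co-treatment, 17 h at 37 degrees Celsius; CCF4 dye, ex 405nm, em 460nm and 530nm; %Activity from ratio; AC50.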

[16] = target: Muscarinic acetylcholine receptor M1 (Rattus norvegicus) (UniProt P08482); assay: qHTS Assay for Antagonists of Acetylcholine Muscarinic M1 Receptor: Kinetic Measurement of Intracellular Calcium Response (AID 943);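 note: Fluo-4 calcium signal as peak divided by basal fluorescence over 4 min; nearly all actives have a fitted effect of over 75% in size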
Sequence of Muscarinic acetylcholine receptor M1 (Rattus norvegicus) (P08482 whole entry, looked up): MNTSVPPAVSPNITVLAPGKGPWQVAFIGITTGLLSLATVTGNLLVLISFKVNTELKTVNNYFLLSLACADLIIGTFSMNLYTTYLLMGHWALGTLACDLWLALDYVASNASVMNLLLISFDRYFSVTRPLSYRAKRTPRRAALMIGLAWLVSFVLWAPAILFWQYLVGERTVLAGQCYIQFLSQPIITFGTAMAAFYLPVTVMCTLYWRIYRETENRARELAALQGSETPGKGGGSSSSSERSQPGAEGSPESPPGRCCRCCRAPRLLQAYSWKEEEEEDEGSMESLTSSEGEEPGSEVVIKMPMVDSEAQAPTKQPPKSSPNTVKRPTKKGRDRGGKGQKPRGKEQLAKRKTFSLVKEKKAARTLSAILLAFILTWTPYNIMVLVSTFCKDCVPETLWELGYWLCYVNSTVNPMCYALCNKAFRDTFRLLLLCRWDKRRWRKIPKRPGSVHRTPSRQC
How it was run: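 Rat M1-CHO cells, 2000/well, overnight → Fluo-4 no-wash dye with probenecid, 1 h 37C → compound 10 min, room temp → basal read 6 s → carbachol EC80 (100 nM) → 4 min kinetic read; peak/basal.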

[17] = target: Muscarinic acetylcholine receptor M1 (Rattus norvegicus) (UniProt P08482); assay: qHTS Assay for Antagonists of Acetylcholine Muscarinic M1 Receptor: Measurement of IP-One Response (AID 944); note: nearly all actives have a fitted effect of over 75% in size
How it was run: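 M1-CHO (rat), 2000 cells/well, overnight recovery; cpd 10 min; carbachol EC80 (200 nM), 30 min, HEPES buffer + 50 mM LiCl pH 7.4; IP-One HTRF, Ex 337, Em 620/665 nm.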

[18] = target: Cytochrome P450 3A4 (Homo sapiens) (UniProt P08684); assay: qHTS Assay for Activators of Cytochrome P450 3A4 (AID 885); note: nearly all actives have a fitted effect of over 65% in size
Sequence of Cytochrome P450 3A4 (Homo sapiens) (P08684 whole entry, looked up): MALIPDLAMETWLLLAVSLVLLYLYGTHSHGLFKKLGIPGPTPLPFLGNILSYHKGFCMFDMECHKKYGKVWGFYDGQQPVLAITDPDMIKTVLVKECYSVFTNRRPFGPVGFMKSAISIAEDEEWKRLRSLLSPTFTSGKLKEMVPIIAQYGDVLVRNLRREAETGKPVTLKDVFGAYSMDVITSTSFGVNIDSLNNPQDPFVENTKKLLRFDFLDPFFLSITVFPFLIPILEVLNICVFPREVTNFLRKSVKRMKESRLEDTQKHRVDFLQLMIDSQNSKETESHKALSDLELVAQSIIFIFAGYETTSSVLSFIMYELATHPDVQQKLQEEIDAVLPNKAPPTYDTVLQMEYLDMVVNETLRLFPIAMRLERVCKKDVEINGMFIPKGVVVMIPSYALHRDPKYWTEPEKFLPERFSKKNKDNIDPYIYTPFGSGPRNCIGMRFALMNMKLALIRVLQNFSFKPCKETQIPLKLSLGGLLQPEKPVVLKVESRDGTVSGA
How it was run: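 Steps: enzyme/substrate mix dispensed; compound added, 10 min RT; NADPH regeneration solution added, 60 min RT; luciferin detection buffer stops reaction; 20 min later luminescence measured.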

[19] = target: Cytochrome P450 2D6 (Homo sapiens) (UniProt P10635); assay: qHTS Assay for Inhibitors and Substrates of Cytochrome P450 2D6 (AID 891); note: potency is the fitted concentration of half-maximal effect; nearly all actives have a fitted effect of over 60% in size
Sequence of Cytochrome P450 2D6 (Homo sapiens) (P10635 whole entry, looked up): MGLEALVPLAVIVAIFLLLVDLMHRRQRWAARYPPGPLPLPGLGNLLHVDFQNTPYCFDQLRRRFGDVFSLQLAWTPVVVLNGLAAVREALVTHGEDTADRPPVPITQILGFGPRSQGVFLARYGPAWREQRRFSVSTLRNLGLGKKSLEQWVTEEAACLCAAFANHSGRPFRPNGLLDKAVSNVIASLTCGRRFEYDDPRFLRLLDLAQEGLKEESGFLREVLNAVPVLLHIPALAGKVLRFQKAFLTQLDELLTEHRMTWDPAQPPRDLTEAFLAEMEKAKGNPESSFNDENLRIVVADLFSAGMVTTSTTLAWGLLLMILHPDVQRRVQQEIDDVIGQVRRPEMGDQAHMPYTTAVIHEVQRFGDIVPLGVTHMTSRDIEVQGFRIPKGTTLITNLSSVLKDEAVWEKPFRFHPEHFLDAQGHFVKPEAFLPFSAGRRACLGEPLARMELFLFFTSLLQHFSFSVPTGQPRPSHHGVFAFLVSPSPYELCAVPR
How it was run: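 Human CYP2D6 (5 nM) with 30 uM Luciferin-ME EGE (at Km) in 100 mM KPO4, compound preincubated 10 min, then NADPH regeneration system for 60 min at room temperature. Luciferin read by luminescence; normalized to 1.43 uM quinidine.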

[20] = target: Cytochrome P450 2C19 (Homo sapiens) (UniProt P33261); assay: qHTS Assay for Inhibitors and Substrates of Cytochrome P450 2C19 (AID 899); note: potency is the fitted concentration of half-maximal effect; nearly all actives have a fitted effect of over 60% in size
How it was run: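 5 nM human CYP2C19 with 10uM Luciferin-H EGE (at KM) in 50mM KPO4, compound preincubated 10 min at 37C, then NADPH regeneration for 60 min at 37C. Luciferin read by luminescence after detection reagent; normalized to 57uM ketoconazole as full inhibition.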

CC(=O)S[C@@H]1CC2=CC(=O)CC[C@@]2(C)[C@H]2CC[C@]3(C)[C@H](CC[C@@]34CCC(=O)O4)[C@H]12
inactive: activity change, negative = inhibition [1] 19.8% [at 38 µM] | activity change, negative = inhibition [2] -10% [at 38 µM] | activity, negative = inhibition [3] -9.34% [at 38 µM] | Potency [5] > 46 µM | Potency [6] | outcome [7] | Potency [8] | Potency [9] | outcome [10] | outcome [11] | outcome [12]
active: Potency [4] 1.4 µM

O=c1[nH]c(=O)n([C@H]2C[C@H](O)[C@H](CO)O2)cc1/C=C\Br
inactive: activity change, negative = inhibition [1] -6.02% [at 38 µM] | activity change, negative = inhibition [2] 3.97% [at 38 µM] | activity, negative = inhibition [3] 6.62% [at 38 µM] | Potency [4] > 46 µM | Potency [5] > 46 µM | Potency [13] | Potency [6] | outcome [7] | Potency [14] | activation [15] 0.219% | Potency [8] | Potency [16] | Potency [17] | Potency [9] | outcome [10] | outcome [11] | outcome [12]

CCCN1C[C@@H](CSC)C[C@H]2c3cccc4[nH]cc(c34)C[C@@H]21
inactive: activity change, negative = inhibition [1] 10.4% [at 38 µM] | activity change, negative = inhibition [2] -24.1% [at 38 µM] | activity, negative = inhibition [3] -10.6% [at 38 µM] | Potency [4] > 46 µM | Potency [5] > 46 µM | Potency [6] | outcome [7] | Potency [18] | Potency [14] | Potency [8] | Potency [9] | outcome [10] | outcome [11] | outcome [12]
active: Potency [19] 0.1 µM

CC(C)(C(=O)O)c1ccc([C@@H](O)CCCN2CCC(C(O)(c3ccccc3)c3ccccc3)CC2)cc1
inactive: activity change, negative = inhibition [1] 8.57% [at 38 µM] | activity change, negative = inhibition [2] 8.69% [at 38 µM] | activity, negative = inhibition [3] 11.8% [at 38 µM] | Potency [4] > 46 µM | Potency [5] > 46 µM | Potency [13] | outcome [7] | Potency [8] | Potency [9] | outcome [10] | outcome [11] | outcome [12]

Cc1c(NC(=O)c2ccc(=O)oc2)c(=O)n(-c2ccccc2)n1C
inactive: activity change, negative = inhibition [1] 10.3% | activity change, negative = inhibition [2] -22.5% | activity, negative = inhibition [3] 2.43% | Potency [4] > 20.6 µM

O=C1c2c(O)cc(O)cc2O[C@@H](c2ccc(O)c(O)c2)[C@H]1O
inactive: activity change, negative = inhibition [1] -14.3% [at 38 µM] | activity change, negative = inhibition [2] 13.3% [at 38 µM] | activity, negative = inhibition [3] -8.15% [at 38 µM] | Potency [4] > 46 µM | Potency [13] | Potency [6] | outcome [7] | Potency [18] | Potency [8] | Potency [9] | outcome [10] | outcome [11] | outcome [12]
active: Potency [14] 1.58 µM

O=C(O)C[C@@H]1CCCc2ccccc2[C@H]1O
inactive: activity change, negative = inhibition [1] 1.66% [at 38 µM] | activity change, negative = inhibition [2] 2.27% [at 38 µM] | activity, negative = inhibition [3] -11.9% [at 38 µM] | Potency [4] > 46 µM | Potency [5] > 46 µM | Potency [13] | Potency [6] | outcome [7] | Potency [8] | Potency [16] | Potency [17] | Potency [9] | outcome [10] | outcome [11] | outcome [12]

CC(C)(C)c1cc(Br)c(O)c(CN(Cc2cc(C(C)(C)C)cc(Br)c2O)C2CCCCC2)c1
inactive: activity change, negative = inhibition [1] 10.4% [at 7.69 µM] | activity change, negative = inhibition [2] 3.39% [at 7.69 µM] | activity, negative = inhibition [3] -1.22% [at 7.69 µM] | Potency [4] > 46 µM | activity change, negative = inhibition [13] 19.2% [at 11.4 µM]
active: Potency [19] 0.199 µM | Potency [20] 0.631 µM

Cc1ccc(C(=O)/C=C/Nc2cccc(O)c2)cc1
active: Potency [15] 10 µM
inactive: activity change, negative = inhibition [1] 10.4% | activity change, negative = inhibition [2] 1.57% | activity, negative = inhibition [3] -17.8% | Potency [4] > 20.6 µM

CN1C[C@H](C(=O)N[C@]2(C)O[C@]3(O)[C@H]4CCCN4C(=O)[C@H](Cc4ccccc4)N3C2=O)C[C@H]2c3cccc4[nH]cc(c34)C[C@@H]21
inactive: activity change, negative = inhibition [1] 1.56% | activity change, negative = inhibition [2] -6.21% | activity, negative = inhibition [3] -7.06% | Potency [4] > 20.6 µM | Potency [5] > 20.6 µM | Potency [13]

Cn1c(=O)c2c(nc(/C=C\c3cccc(Cl)c3)n2C)n(C)c1=O
inactive: activity change, negative = inhibition [1] 7.2% [at 38 µM] | activity change, negative = inhibition [2] -6.69% [at 38 µM] | activity, negative = inhibition [3] -14.4% [at 38 µM] | Potency [4] > 46 µM | Potency [5] > 46 µM | Potency [13] | Potency [6] | outcome [7] | Potency [8] | Potency [17] | Potency [9] | outcome [10] | outcome [11] | outcome [12]
